M1 PAM: potentiates human M1 receptor response to acetylcholine. activation, % at 3 µM. AID 588819. CHO-K1 hM1, Fluo-8 calcium fluorescence, ACh EC20; 0% = ACh EC20, 100% = maximal ACh. 360,000 tested, 0.088% active. P11229; in the data active means activation above about 19%, passing the limit was not always enough
Target sequence (P11229 whole entry, looked up): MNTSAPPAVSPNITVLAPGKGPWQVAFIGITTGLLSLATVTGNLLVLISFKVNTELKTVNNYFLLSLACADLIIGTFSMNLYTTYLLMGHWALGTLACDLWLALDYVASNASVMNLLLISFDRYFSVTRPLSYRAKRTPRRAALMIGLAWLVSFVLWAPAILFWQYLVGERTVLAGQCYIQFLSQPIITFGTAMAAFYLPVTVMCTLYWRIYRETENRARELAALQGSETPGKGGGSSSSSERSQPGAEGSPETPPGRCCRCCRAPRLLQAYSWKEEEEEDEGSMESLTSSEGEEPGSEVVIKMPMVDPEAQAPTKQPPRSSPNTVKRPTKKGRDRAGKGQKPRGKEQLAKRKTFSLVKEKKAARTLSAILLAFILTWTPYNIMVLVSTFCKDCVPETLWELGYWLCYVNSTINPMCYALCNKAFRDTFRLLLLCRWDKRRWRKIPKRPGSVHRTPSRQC
M1 ag parental: M1 agonist counterscreen hit in parental CHO-K1 cells; activation, % at 3 µM; Fluo-8 calcium fluorescence; scaled to maximal ATP response, vehicle zero; 360,000 tested, 0.48% active; in the data active means activation above about 15%;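 further: untransfected CHO-K1 host cells lacking M1 receptor as counterscreen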
M1 ag: agonists of human M1 muscarinic receptor; activation, % at 3 µM; CHO-K1 hM1, Fluo-8 calcium fluorescence, agonist mode; 0% DMSO, 100% acetylcholine EC100; 360,000 tested, 0.33% active;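 active means activation above the run's mean compound activation plus 3 SD, cut at about 16% in these data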;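 further: peak over basal fluorescence ratio within a 140 s kinetic read after compound addition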
CHRM1 antagonist: antagonists of human M1 muscarinic receptor; AID 588852; CHO-K1 hM1, Fluo-8 calcium fluorescence, ACh EC80 antagonist; 360,000 tested, 1.3% active; P11229; inhibition, % at 3 µM;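 active means percent inhibition above its own plate's cutoff, namely the mean of that plate's compound wells plus 3 SD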;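 further: peak over basal fluorescence ratio during 140 s after agonist addition; 0% = ACh EC80 plus DMSO and 100% = DMSO alone without agonist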
CHO-K1 Ca antag: M1 antagonist counterscreen hit in parental CHO-K1 cells; ATP-induced calcium, Fluo-8 fluorescence; inhibition, % at 3 µM; 360,000 tested, 0.6% active; AID 602250;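 active means inhibition above a per-plate cutoff, the plate's mean sample inhibition plus 3 SD, cut at about 24% in these data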;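 further: 0% = DMSO plus EC80 ATP and 100% = DMSO alone without ATP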
CHO-K1 Ca PAM: counter-screen for M1 PAMs: effect in parental CHO-K1 cells; ATP EC20, Fluo-8 calcium fluorescence; 0% at ATP EC20, 100% at ATP max; activation, % at 3 µM; 360,000 tested, 0.02% active; AID 602247;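 active means activation above the run cutoff, the mean activation of all test compounds plus 3 SD, cut at about 40% in these data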;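 further: peak over basal fluorescence ratio in a 140 s read after ATP addition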
* = called active by the depositor. Sampled rows, rich in hits. Any-hit rate of the full collection: about 2.3%.

SMILES	M1 PAM	M1 ag parental	M1 ag	CHRM1 antagonist	CHO-K1 Ca antag	CHO-K1 Ca PAM
COc1ccc(Cn2c(=O)[nH]c3cc(OC)c(OC)cc3c2=O)cc1	-4	6	-1	9	-4	4
COc1cc(OC)c(-c2c3cc(O)c(=O)cc-3oc3cc(O)c(O)cc23)cc1OC	-28	258*	385*	74*	68*	-16
O=C(N/N=C/c1ccncc1)c1cccc(S(=O)(=O)N2CCCC2)c1	4	1	-7	-6	-2	8
Cc1cc(N2CCN(c3ccccn3)CC2)n2nc(C)nc2n1	6	0	-2	-3	12	-4
Cc1ccc(NC(=O)CN2CCN(Cc3ccccc3)CC2)cc1F	7	1	-9	-7	-11	1
OC(CN1CCN(Cc2ccccc2)CC1)c1ccc(F)cc1 (stereo not drawn)	2	2	-8	-3	-4	18
Cc1cc(OC(=O)c2ccccc2C)c([N+](=O)[O-])c(=O)[nH]1	-5	6	1	17	4	12
O=C(COc1ccc(C(=O)NCc2cccnc2)cc1)Nc1cccc(C(F)(F)F)c1	-18	9	-2	36*	13	-27
CC1CCCCN1CCCNC(=O)C1CCN(c2nc3ccccc3o2)CC1 (stereo not drawn)	-28	0	-10	78*	-4	15
COc1ccc(NC(=O)CSc2nc(N)cc(N)n2)cc1S(=O)(=O)N1CCCCC1	6	-1	-4	-6	-4	19
COc1ccc(C(=O)C2CCCN(Cc3nc4ccccc4nc3C)C2)cc1OC (stereo not drawn)	0	0	-7	2	-11	0
COc1cc(C)ccc1S(=O)(=O)N1CCN(C23CC4CC(CC(C4)C2)C3)CC1	-22	0	-9	98*	-9	14
COCCNC(=O)Cn1ccc2cc(S(=O)(=O)N3CCCCCC3)ccc21	9	3	-1	-12	-14	16
COc1ccc(C(C(=O)NCc2ccccc2)N(Cc2ccco2)C(=O)c2snc(C(N)=O)c2N)cc1 (stereo not drawn)	-16	7	1	33*	8	7
CCOc1cc(C)nc(N2CCC(C(=O)NC3CC3)CC2)n1	16	1	-2	-7	-20	8
COc1ccc(C2(c3ccc(OC)cc3)NC(=O)N(CC(=O)N3CCOCC3)C2=O)cc1	2	0	-5	5	-5	-5
COc1ccc(NS(=O)(=O)c2cccc(C(=O)NCC(c3ccccc3OC)N3CCCC3)c2)cc1 (stereo not drawn)	-25	2	-6	82*	-7	8
O=C(Nc1ccn(CCCN2CCN(c3ccccn3)CC2)c(=O)n1)OCc1ccccc1	-15	1	-10	9	-5	11
NC(=O)COC(=O)C1CSC2(c3ccc(F)cc3)CCC(=O)N12 (stereo not drawn)	9	1	-1	-6	-22	10
CCn1nc(C)c(CN2CCCC(CO)(Cc3cccc(Cl)c3)C2)c1C (stereo not drawn)	-23	2	-6	54*	-14	8
CCOc1ccc(S(=O)(=O)NCCC(=O)OCC(=O)Nc2cc(C)on2)cc1	2	1	1	-30	2	-8
O=C(c1ccc([N+](=O)[O-])o1)N(Cc1nnc(-c2ccccc2Cl)o1)C1CC1	-10	0	-9	27*	14	-11
CCOC(=O)C1CCN(C(=O)c2cccnc2)CC1	27*	0	-3	12	6	-1
COc1ccc(-c2c[n+]3c4n2CCCCC4=C(c2ccc(Br)cc2)C3)cc1	-28	0	-15	35*	-18	15
O=C(Nc1ccc(F)c(Cl)c1)Nc1csc2ccccc12	-16	13	6	38	28*	-10
SMILES	M1 PAM	M1 ag parental	M1 ag	CHRM1 antagonist	CHO-K1 Ca antag	CHO-K1 Ca PAM
COc1ccccc1CN1CCC(CNS(=O)(=O)c2cc(-c3cc(C)no3)ccc2OC)CC1	-24	1	-6	93*	-18	1
CC1(C)CC(=O)C=C(c2ccc(-c3ccc4[nH]ccc4c3)cc2)C1=O	-6	6	4	12	7	12
O=S(=O)(Nc1ccc(S(=O)(=O)N2CCCC2)cc1)c1ccc(F)cc1	15	2	-1	-16	-19	30
CCC1(c2ccccc2)NC(=O)N(CC(=O)N(CC(=O)Nc2ccccc2C(F)(F)F)Cc2ccco2)C1=O (stereo not drawn)	4	4	18*	-17	-4	8
O=C(OCc1cn([C@H]2CN(Cc3cccs3)[C@@H](c3ccc(Cl)cc3)C[C@@H]2O)nn1)c1ccccc1	13	0	-2	-13	-1	0
CCN1/C(=C2\C(=O)N(c3ccccc3)N=C2C)C=Cc2cc(C)ccc21	-14	24*	20*	11	15	-11
NC(=O)c1ccsc1NC(=O)COC(=O)Cc1ccccc1[N+](=O)[O-]	-14	9	4	10	31*	-17
Cc1nc(SCc2nc3ccc(C(F)(F)F)cc3[nH]2)c2oc3ccccc3c2n1	1	0	-5	-1	-18	8
CCN(CC(=O)Nc1c(F)cccc1F)C(=O)C1COc2ccccc2O1 (stereo not drawn)	11	0	3	-6	2	-12
Cc1cc2nc3n(c2cc1C)CCCN3	-23	0	-11	34*	9	-13
CCOc1cccc(CN2CCC(Oc3ccc(C(=O)N4CCCC4)cc3)CC2)c1	-23	1	-5	49*	-11	3
CCn1c(CCn2ccnc2C)n[nH]c1=S	-16	1	28*	30	-18	6
CCOC(=O)C1CCCN(C(=O)CCc2nnc(-c3ccc(C(C)=O)s3)o2)C1 (stereo not drawn)	-11	1	29*	9	-13	14
CCCCNc1c(-c2ccc(OC)c(SC3CCCCC3)c2)nc2ccc(C)cn12	-16	8	1	49*	33*	-18
CC(C)(C)c1cc2cccnc2n1Cc1cccc(Cl)c1	-12	0	-5	31*	-8	0
CCCN(CC1CC1)C(=O)COC(=O)c1ccc(CNS(=O)(=O)c2ccc(F)c(Cl)c2)cc1	-17	4	-6	2	-2	12
CCC1CCCCN1CCCNC(=O)C1CCN(c2nnc(-n3cccc3)s2)CC1 (stereo not drawn)	-25	0	-6	95*	-7	0
COc1ccc(S(=O)(=O)NCC2CCCN(Cc3ccc(OC)cc3F)C2)cc1 (stereo not drawn)	2	1	-14	-3	-15	23
Cn1cccc1CC(=O)N/N=C/c1ccc(Cl)c([N+](=O)[O-])c1	2	11	-2	-3	5	5

Screens deposited in PubChem BioAssay by The Scripps Research Institute Molecular Screening Center.
